Compounds with a hit are over-represented: about 2.7% of the library has one in this group of screens.
GLP-1R agonist – qHTS of GLP-1 Receptor Agonists; Glucagon-like peptide 1 receptor (Homo sapiens), P43220; HEK293 GLP-1R CRE-luciferase, luminescence, 4-6 h; cells express a hypersensitive GLP-1R form; hit rate 0.007% among 380,000; AID 624172, 2012; Potency, µM (series often up to 45.6 µM), without a hit: at the highest dose activation, actives largely listed as activators; further: % of control where 0% means no effect
GLP1R inv ag – qHTS of GLP-1 Receptor Inverse Agonists (Inhibition Mode); Glucagon-like peptide 1 receptor (Homo sapiens), P43220; HEK293 GLP-1R CRE-luciferase, luminescence, 24 h; GLP-1R form is constitutively active; hit rate 1.6% among 410,000; Potency, µM (titrated, usually from 38.3 µM), inactives show top-dose activity change, negative = inhibition, actives largely listed as inhibitors; further: on the % scale 0 is the no-effect control and ±100 the full control effect; nearly all actives have a fitted effect of over 55% in size
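qHTS in 1536-well format: reporter HEK293 cells expressing constitutive GLP-1R activity in DMEM + 10% Nu serum, 24 hr with compounds at 37 deg C, luminescence read after 12 min with detection reagent.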
IDH1 R132H inh – qHTS for Inhibitors of mutant isocitrate dehydrogenase 1 (IDH1): qHTS. IDH1-R132H enzyme, NADPH consumption, diaphorase/resazurin fluorescence. Potency, µM (top dose mostly 76.6 µM), inactives show at the top dose activity change, negative = inhibition, actives largely listed as inhibitors. hit rate 0.093% among 390,000. AID 602179, 2012. Isocitrate dehydrogenase [NADP] cytoplasmic (Homo sapiens), O75874; further: on the % scale 0 is the no-effect control and ±100 the full control effect; nearly all actives have a fitted effect of over 65% in size
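IDH1-R132H (0.5 ug/mL) preincubated 30 min with compound, then NADPH (0.016 mM) and alpha-KG (2 mM) added; 80 min at RT, pH 7.5. Remaining NADPH coupled via diaphorase/resazurin to fluorescence (540/590 nm); concentration-response curves normalized to no-enzyme control.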
TrxR1 substrate – qHTS Assay for Substrates of Mammalian Selenoprotein Thioredoxin Reductase 1 (TrxR1): qHTS | Potency, µM (doses to about 114 µM), inactives show at the top dose activity change, negative = substrate turnover | hit rate 0.01% among 390,000 | purified TrxR1 substrate turnover, NADPH consumption readout | Thioredoxin reductase 1, cytoplasmic (Rattus norvegicus), O89049; further: on the % scale 0 is the no-effect control and ±100 the full control effect; nearly all actives have a fitted effect of over 50% in size
Target sequence (O89049 whole entry, looked up): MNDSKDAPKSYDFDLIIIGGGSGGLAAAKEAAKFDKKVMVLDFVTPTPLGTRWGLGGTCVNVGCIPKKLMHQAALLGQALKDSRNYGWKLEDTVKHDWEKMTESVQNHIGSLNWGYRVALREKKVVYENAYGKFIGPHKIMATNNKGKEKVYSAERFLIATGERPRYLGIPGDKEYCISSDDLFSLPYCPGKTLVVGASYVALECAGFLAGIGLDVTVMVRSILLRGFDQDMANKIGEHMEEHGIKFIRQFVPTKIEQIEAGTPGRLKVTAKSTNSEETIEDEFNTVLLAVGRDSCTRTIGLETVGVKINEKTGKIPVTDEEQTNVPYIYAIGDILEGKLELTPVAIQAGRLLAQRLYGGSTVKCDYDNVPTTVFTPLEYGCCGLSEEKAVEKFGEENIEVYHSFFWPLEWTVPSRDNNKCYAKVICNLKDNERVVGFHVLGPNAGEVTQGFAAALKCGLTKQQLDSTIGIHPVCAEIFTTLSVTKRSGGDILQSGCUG
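Rat TrxR1, dispensed at 90 nM, was prereduced with 400 uM NADPH (final) for 5 min at ~22 deg C, then incubated with compound 15 min before 400 uM selenite. A first-read NADPH fluorescence drop versus no-compound background flagged substrates.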
HEK293 tox – qHTS of GLP-1 Receptor Inverse Agonists: Cytotox Screen | HEK293 cAMP-luciferase reporter cells, luminescence, 24 h | Potency, µM (doses to about 38.3 µM), for the others: top-dose activity change, negative = inhibition, actives largely listed as inhibitors | AID 624418, 2012 | hit rate 0.13% among 410,000;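 further: loss of luciferase light is scored as toxicity; on the % scale 0 is the no-effect control and ±100 the full control effect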
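Step one: seed cells (200 cells/uL, DMEM with 10% Nu serum, 1% pen-strep). Step two: 12-hour incubation at 37 deg C. Step three: pin 23 nL compound, incubate 24 hr. Step four: add luciferase reagent, read luminescence 12 min later.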
rTrxR1 inhibitor – qHTS Assay for Inhibitors of Mammalian Selenoprotein Thioredoxin Reductase 1 (TrxR1): qHTS. Potency, µM (top dose mostly 114 µM), inactives show at the highest dose activity change, negative = inhibition, most hits filed as inhibitors. recombinant rTrxR1, NADPH fluorescence consumption, selenite substrate. hit rate 1% among 390,000. Thioredoxin reductase 1, cytoplasmic (Rattus norvegicus), O89049. AID 588453, 2011; further: on the % scale 0 is the no-effect control and ±100 the full control effect; nearly all actives have a fitted effect of over 65% in size
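Rat TrxR1 (90 nM in the dispensed reagent) was pre-reduced with 400 uM NADPH for 5 min at room temperature, then incubated with compound for 15 min. After 400 uM selenite was added, NADPH fluorescence (Ex 340/Em 450 nm) was followed for 8 min.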
Numbers without * were called inactive; ? = inconclusive; / = no result given; [ ] = another dose, or the depositor's remark. The call rests on the fitted dose curve; in most records, active means well fitted curve in the direction sought with a large enough effect; inconclusive means small, poorly fitted or top-dose-only effect, or another doubt; inactive means no such curve, though single readings can be large; an effect the other way counts as inactive or inconclusive. Potency means the concentration at half of the fitted maximal effect.

SMILES	GLP-1R agonist	GLP1R inv ag	IDH1 R132H inh	TrxR1 substrate	HEK293 tox	rTrxR1 inhibitor
O=C(Nc1ccc(Cl)cc1Cl)c1cc(S(=O)(=O)N2CCN(c3ccccc3F)CC2)ccc1F	/	-6%	11%	-1%[57.1 µM]	1%	21%[57.1 µM]
CCOc1ccc(S(=O)(=O)c2cn(Cc3ccccc3C)c3ccc(OC)cc3c2=O)cc1	/	-4%	14%	15%	-10%	10%
C=Cc1ccc(CSc2nc(-c3ccc(Cl)cc3)nc3c2Cc2c(CO)cnc(C)c2O3)cc1	/	4%	-2%	4%	2%	5%
CCOC(=O)CNc1nnc(SCC(=O)OCC)[nH]c1=O	-32%	-3%	9%	6%	-9%	10µM*
Cc1cccc(Cn2cc(C(=O)Nc3ccc(S(N)(=O)=O)cc3)ccc2=O)c1	-7%	12%	-7%	5%[57.1 µM]	2%	22%[57.1 µM]
Cn1cnc([N+](=O)[O-])c1Sc1ncccc1N	2%	5%	0%	-3%	-13%	35µM*
O=C(CN1CCSc2ccccc21)N1CCCCC1	-2%	-14%	5%	5%[57.1 µM]	9%	20%[57.1 µM]
CC(C)C(=O)Nc1nnc(NC(=S)Nc2ccccc2)s1	-1%	-4%	0%	2%[57.1 µM]	?	10µM*
CCCCN1C(=O)N(CCc2ccc(F)cc2)S(=O)(=O)c2cc(C(F)(F)F)ccc21	4%	10µM*	-5%	1%	4%	25%
COc1ccc(-c2cc(C(F)(F)F)nc(NCc3ccc(F)cc3)n2)cc1	-1%	?	4%	8%	3%	22%
CCCC(NCC(O)COc1ccc(-c2ccccc2)cc1)c1ccccc1 (stereo unspecified)	-6%	13µM*	8%	5%	?	20%
O=C(CSc1nnc(SCc2ccccc2)s1)N/N=C/C=C/c1ccccc1[N+](=O)[O-]	-7%	-23%	3%	-9%	2%	10%[57.1 µM]
CC(=O)O[C@H]1CC(C)(C)C(=C=C/C(C)=C/C=C/C(C)=C/C=C/C=C(C)/C=C/C=C(\C)C(=O)C[C@@]23O[C@]2(C)C[C@@H](O)CC3(C)C)[C@](C)(O)C1	-4%	30%	-4%[38.3 µM]	-10%	-6%	35µM*
CNC(=O)[C@H](Cc1c[nH]c2ccccc12)NC(=O)[C@@H](CC(=O)NO)CC(C)C	-1%	/	/	/	/	/
C=C1C(=O)C2=CC1CCC(=O)C1(C)CCC(OC(C)=O)C(C)(C)C1CC2O (stereo unspecified)	-11%	?	0%	1%	?	50µM*
CC(NCC(O)COC1CCC(C(C)(C)C)CC1)c1ccccc1 (stereo unspecified)	3%	10µM*	-2%	0%	?	20%
O=C(NC1CCN(Cc2ccccc2)CC1)c1cccc(NS(=O)(=O)c2ccc(Br)cc2)c1	0%	11µM*	5%	2%	-27%	17%
COc1ccc(NC(=O)Nc2sc3nc4n(c(=O)c3c2C)CCC(C)CC4)cc1OC (stereo unspecified)	/	19%	-12%	4%	0%	25%
Cc1cccc(N2CCN(C(=O)C3CCCN(S(=O)(=O)c4ccc(Br)s4)C3)CC2)c1C (stereo unspecified)	/	?	-5%	-8%	-13%	3%
O=C(COC(=O)CNC(=O)C1CCCCC1)NC1CCCC1	/	/	/	7%	/	16%
Cc1cc2c(cc1S(=O)(=O)Nc1cc(C(F)(F)F)cc(C(F)(F)F)c1)OCC(=O)N2	/	?	-27%	-15%[57.1 µM]	-10%	-13%[57.1 µM]
COc1ccc(Nc2ncccc2C(=O)Nc2ccccc2)cc1	5%	?	11%	-11%	7%	-10%
Cc1cnc2ccccc2c1/C=C/c1ccc(N(C)C)cc1	/	/	/	-1%	/	11%
COc1ccc(OC)c(NCc2cccn2-c2nnc(N3CCCCC3)s2)c1	/	?	0%	1%	?	7%
CCS(=O)(=O)c1ncc(Cl)c(C(=O)N(Cc2ccccc2)Cc2ccco2)n1	/	?	5%	12%	?	2.8µM*
SMILES	GLP-1R agonist	GLP1R inv ag	IDH1 R132H inh	TrxR1 substrate	HEK293 tox	rTrxR1 inhibitor
Cc1ccc([C@H]2C(C(=O)O)=CC[C@@H](c3ccc(C(C)C)cc3)N2S(=O)(=O)c2ccc(C)cc2)cc1	-5%	?	-7%	-9%	-10%	1%
Cc1cc(C)nc(-n2nc(C)c3c2NC(=O)CC3c2ccccc2OC(C)C)n1 (stereo unspecified)	/	10%	45%	-11%	-2%	-3%
COc1ccc(CNc2ncnc3c2c(-c2ccccc2)cn3-c2ccccc2)cc1	/	6.3µM*	-9%	1%[57.1 µM]	0%	17%[57.1 µM]
COc1ccc(C)cc1NC(=O)C1CCN(C(=O)c2ccc(C(C)(C)C)cc2)CC1	23%	8.9µM*	-6%	-8%	-19%	3%
CCOC(=O)N1CCN(/[N+]([O-])=N/Oc2ccc([N+](=O)[O-])cc2[N+](=O)[O-])CC1	/	/	/	3%[57.1 µM]	/	6.7µM*
COc1ccc(S(=O)(=O)c2c(Nc3c(C)cccc3C)sc(C(=O)c3ccc4c(c3)OCO4)c2N)cc1	/	?	13%	-2%[57.1 µM]	?	-4%[57.1 µM]
O[C@@H]1CN(CC2CCCCC2)[C@@H](c2ccccc2)C[C@H]1n1cc(C2CC2)nn1	-2%	4%	-1%	/	-5%	/
Cc1onc(-c2c(Cl)cccc2Cl)c1C(=O)N1CCN(c2ccccc2)CC1	-1%	?	-1%	0%	-29%	19%
COc1ccc(NC(=O)CSc2ncccc2C(=O)O)cc1OC	/	9%	10%	0%[57.1 µM]	2%	5%[57.1 µM]
O=C(CN1C(=O)c2cccnc2Oc2ccc(Cl)cc21)NCCCN1CCCCC1	/	6%	-11%	-3%	3%	3%
O=C(Nc1cccc(NC(=O)c2ccc(Br)o2)n1)c1ccc(Br)o1	7%	0%	12%	8%	7%	32µM*
Cc1ccc(OCC(O)Cn2c(=N)n(Cc3ccccc3)c3ccccc32)cc1 (stereo unspecified)	-5%	11µM*	2%	-6%	?	-13%
CCc1ccc(-c2cc(C)no2)cc1S(=O)(=O)N1CCCN(Cc2ccc(F)cc2)C1	-5%	2.5µM*	0%	4%	-24%	27%
COc1ccc(Cl)cc1NC(=O)c1ncn(-c2ccccc2)n1	/	3%	0%	30%	-1%	2%
